Only some compounds are listed: those with a hit (about 2.5% of all), similar ones and a draw of the others.
EWS-Fli inh: inhibitors of EWS/Fli oncoprotein transcriptional activity; A673 NR0B1-luciferase reporter, viability-normalised; inhibition, % at 12.6 µM; 0.67% of 350,000 active; AID 651661;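 active = mean inhibition of at least 50% after viability correction, with every replicate also passing that limit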;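 also: firefly luciferase signal divided by Alamar Blue viability fluorescence both relative to DMSO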
TROY signal inh: TROY signaling inhibition; Q293 LMP1-TROYcd NF-kB luciferase reporter, 4 h; inhibition, % at 10 µM; 0.98% of 360,000 active; AID 1347056;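 active = compounds whose plate-normalised and pattern-corrected inhibition of the luciferase reporter signal at the single screening dose is 50% or more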
EBV LMP1 NFkB: reduces LMP1-driven NF-kappaB luciferase signal. LMP1-induced NF-kappaB luciferase reporter cells, luminescence. inhibition, % at 12.5 µM. 0.69% of 350,000 active. AID 504558; in the data active = inhibition above about 41%;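 also: 0% = neutral control wells and 100% = reference inhibitor control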
LGR2 inh: Drosophila LGR2 receptor signaling inhibition; 0.35% of 380,000 active; HEK293 LGR2, CRE-luciferase, bursicon-stimulated, 4 h; inhibition, % at 9.99 µM;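 active = drop in luminescence signal, shown as inhibition above about 50% in the replicate tests, limit read from the data, passing the limit was not always enough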;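 also: agonist challenge used bursicon conditioned medium at about half maximal strength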
TWEAK Fn14 block: inhibitors of TWEAK-Fn14 interaction signaling | TWEAK-stimulated Fn14 reporter cells, luciferase luminescence, 8 h | 2% of 360,000 active | inhibition, % at 10 µM; in the data active = inhibition above about 50%
An asterisk follows results filed as active; u = inconclusive; x = not tested or not shown.

SMILES | EWS-Fli inh | TROY signal inh | EBV LMP1 NFkB | LGR2 inh | TWEAK Fn14 block
CCc1[nH]nc(C(=O)NC2CCCc3c2cnn3-c2cc(C)cc(C)c2)c1C (configuration not stated) | -114 | 58* | -3 | -17 | -20
O=c1cnn(Cc2ccc(F)cc2)c2ccccc12 | 5 | -20 | -3 | 13 | -3
CC(=O)N1[C@@H]2c3ccc(C4=CCCC4)c(=O)n3C[C@H]1[C@H](CO)[C@H]2C(=O)NC1CCC1 | -2 | x | x | 3 | x
COc1ccc(N(CC(=O)Nc2ccccc2C(=O)N2CCCC2)S(=O)(=O)c2ccccc2)cc1 | -5 | -12 | 63* | -3 | 5
Cc1ccc2cc(/C=N/NC(=O)c3ccc(F)cc3)c(Cl)nc2c1 | 0 | -4 | 1 | -4 | -4
COc1cccc(-c2cc(NC=O)c3ncc(-c4cc(OC)c(OC)c(OC)c4)n3c2)c1 | 53* | 35 | x | -17 | 42
COc1ccc(NC(=O)N(CCN2CCCC2)Cc2cc3cc(OC)c(OC)cc3[nH]c2=O)cc1 | x | 3 | 44* | 11 | -2
Cc1nc([N+](=O)[O-])c(N2CCN(Cc3ccccc3)CC2)n1Cc1ccccc1 | x | 10 | -5 | x | -10
C=CCNc1nc(-c2sc(NC(C)=O)nc2C)cs1 | x | -26 | -17 | x | -1
COc1ccccc1C#Cc1cnc2c(c1)C(=O)N([C@H](C)CO)C[C@@H](C)[C@H](CN(C)C(=O)c1ccc3c(c1)OCO3)O2 | -3 | x | x | -7 | x
CCOc1ccc(-c2ccc(SC)nn2)cc1 | 79* | 75* | 59* | 99* | -15
CN(C)c1ccc(-c2nc3ccccc3c(=O)[nH]2)cc1 | 62* | -60 | 33 | 66* | 24
Cc1c(C=O)c2ccccn2c1C(=O)c1cccs1 | -3 | -2 | 11 | 1 | -25
COc1ccc(C#Cc2ccc([C@@H]3[C@H]4CN(C(C)=O)CC(=O)N4[C@H]3CO)cc2)cc1 | 5 | x | x | 10 | x
COc1cc2c(cc1NC(=O)C(Cl)Cl)-c1ccc(NC(=O)C(Cl)Cl)cc1C2 | 23 | -36 | 8 | 0 | 81*
CC(=O)N1CC2(C1)[C@@H](c1ccc(-c3ccccc3C)cc1)[C@@H](CO)N2C(C)=O | 5 | x | x | -4 | x
Cc1cccc2c3nc4ccccc4nc3n(CCCN3C(=O)c4ccccc4C3=O)c12 | x | -10 | -6 | 27 | 71*
Cc1ccccc1-c1cnc2c(c1)C(=O)N([C@@H](C)CO)C[C@H](C)[C@H](CN(C)C(=O)c1ccc(F)cc1)O2 | 6 | x | x | 8 | x
COc1ccc(NC(=O)N2CCCCN3[C@H](CO)[C@@H](c4ccc(C5=CCCC5)cc4)[C@@H]3C2)cc1 | -10 | x | x | x | x
CC1=C(CC(=O)c2ccccc2)C(=O)c2ccccc2C1=O | x | 68* | -25 | x | 54*
Cc1cccc(N(C)S(=O)(=O)c2ccc(-c3cc(C)no3)s2)c1 | 54* | 18 | 1 | -10 | -12
CN(C(=O)CSc1n[nH]c(N)n1)C1CCCCC1 | 6 | 13 | -1 | 0 | 1
CO[C@@H]1CN(C)C(=O)c2cc(NC(=O)c3cnccn3)ccc2OC[C@H](C)N(CC2CC2)C[C@H]1C | -5 | x | x | -3 | x
c1nc(NCc2ccc3c(c2)OCO3)c2cc(-c3ccoc3)ccc2n1 | -36 | 27 | 49* | u | 83*
CCN(CC)S(=O)(=O)c1cccc(NC(=O)Nc2cccc(C(F)(F)F)c2)c1 | x | 56* | 46* | x | 78*
SMILES | EWS-Fli inh | TROY signal inh | EBV LMP1 NFkB | LGR2 inh | TWEAK Fn14 block
CC(NC(N)=O)C(=O)Nc1ccc(Cl)c(S(=O)(=O)Nc2ccc(Cl)cc2)c1 (configuration not stated) | 3 | -18 | -1 | 21 | 11
COCC(C)Nc1ncnc2c1cnn2-c1ccc(Cl)cc1 (configuration not stated) | x | 40 | -14 | x | 57*
Cc1nc(N)sc1-c1csc(Nc2ccccn2)n1 | x | -6 | -13 | x | 11
COc1ccc(NC(=O)Nc2ccc3c(c2)C(=O)N([C@@H](C)CO)C[C@@H](C)[C@H](CN(C)S(=O)(=O)c2ccccc2)OCCCC[C@H](C)O3)cc1 | 18 | x | x | 7 | x
O=C(CCCn1c(=S)[nH]c2ccccc2c1=O)N1CCN(c2cccc(Cl)c2)CC1 | x | 52* | 11 | x | 51*
CCc1ccc2cccc3c2c1N=CN3C | 12 | 19 | 7 | -7 | 86*
Cc1ccc(-c2nnc3n2N=C(c2ccc(Br)cc2)CS3)cc1 | 12 | 3 | -1 | -17 | 1
COCCNc1nc(NCC2CCCCC2)c2sc(-c3ccccc3)cc2n1 | 34 | 1 | x | 13 | 12
O=Cc1cc(CCC(=O)O)ccc1O | 4 | 12 | 53* | -2 | -4
COC(=O)C1=CN(c2ccc(OC)cc2OC)C(N)=C(C#N)C1c1ccccc1F (configuration not stated) | 53* | x | x | -14 | x
Cc1cc(Cl)c(S(=O)(=O)Nc2ccc3c(c2)OCCO3)cc1OCC(=O)NC1CCCCC1 | x | 59* | 10 | x | 56*
CCOC(=O)c1ccc(NC(=O)c2ccccc2[N+](=O)[O-])cc1 | x | -25 | -8 | -49 | -1
Cc1csc2c(N3CCN(C(=O)Nc4ccccc4)CC3)ncnc12 | -3 | -6 | 15 | -8 | -3
CCn1nc(C)c(CN2CCN(Cc3cccc(OC)c3)C(CCO)C2)c1C (configuration not stated) | 16 | 2 | -16 | 2 | -28
CCOc1cc(/C=C2/SC(=S)N(Cc3ccccc3)C2=O)ccc1O | 26 | -16 | 19 | -23 | 16
CCNC(=S)Nc1cc(OC)c(NC(=O)c2ccco2)cc1OC | 0 | -5 | -7 | 0 | 16
COc1ccc(NC(=O)c2cccc(N3C(=O)NC4CC3(C)Oc3ccccc34)c2)cc1 (configuration not stated) | x | -18 | -7 | x | 11
O=C(O)CSc1cc(NS(=O)(=O)c2ccc(Cl)cc2)c2ccccc2c1O | -14 | 46 | 9 | 1 | 94*
C[C@@H]1CN([C@@H](C)CO)C(=O)c2cc(-c3cccc(C(=O)N(C)C)c3)cnc2O[C@H]1CN(C)S(=O)(=O)c1ccccc1 | -6 | x | x | -10 | x
Cc1noc(C)c1NC(=O)Nc1ccc2c(c1)C(=O)N([C@H](C)CO)C[C@H](C)[C@@H](CN(C)C(=O)CCCN(C)C)OCCCC[C@@H](C)O2 | -9 | x | x | 15 | x
COc1ccccc1NC(=O)N1[C@@H]2CNC[C@H]1C2c1ccc(-c2cccc(C#N)c2)cc1 (some centres not stated) | x | x | x | 14 | x
COc1cccc(N2CCN(CC(=O)Nc3nnc(-c4ccccc4)s3)CC2)c1 | x | 29 | 14 | x | 55*
Cc1nnc(N2C(=O)C(=O)/C(=C(\O)c3ccc4c(c3)CC(C)O4)C2c2ccccc2)s1 (configuration not stated) | -10 | 57* | -6 | 0 | 35
CCOC(=O)c1sc(NC(=O)c2cc(-c3ccccc3C)nc3ccccc23)c(C#N)c1C | x | 69* | 34 | x | 63*
O=C1c2ccccc2-c2nnc(-c3ccc(F)cc3)cc21 | 45 | -2 | 11 | 51* | 75*
COC(=O)c1ccccc1NC(=S)NC(=O)c1ccccc1 | x | x | 5 | x | 84*

High-throughput results (PubChem)
